We go through 21 molecules from PubChem BioAssay.

Experiment [1] can be described thus: viability loss with induced miR-34 in A549 – imaging, A549 dox-inducible miR-34, nuclei and caspase counts, primary screen (AID 1347080). The settings on record: A549 miR-34 inducible, Hoechst nuclei count, 48 h.
Experiment [2] can be described thus: MELAS cybrid and Rieske KO viability enhancers – cell-based, MELAS cybrids, Rieske KO mouse fibroblasts, CellTiter-Glo, primary screen (AID 1508586;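 active = mean z-score across replicates of 1.96 or higher in either the MELAS or the Rieske mutant cell line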;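 note: z relative to plate mean and SD of compound and empty wells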). The settings on record: low glucose.
In experiment [3] the test system is Hepatitis C virus NS3 helicase. Kind of experiment: blockers of NS3h binding to ssDNA – biochemical, fluorescence polarization, LOPAC1280 library, primary screen (AID 687035; in the data active = inhibition above about 37%). Particulars: Purified HCV NS3 helicase, Cy5-dT15 ssDNA binding fluorescence polarization; stronger effect = higher value; concentration not given here. (In fluorescence polarisation assays a small probe gives low polarisation when free and higher when bound to something large.)

Experiment [4] can be described thus: compounds altering Cy5-DNA-NS3h complex signal – biochemical, LOPAC1280, artefact control for HCV NS3 helicase inhibitor project (AID 687037; call rule not given here). Particulars: Cy5-DNA-NS3h complex fluorescence interference counterscreen. Background: A counterscreen serves to expose hits that act by an unwanted route or on another target.
Experiment [5] can be described thus: blockers of cellular phospholipid synthesis – cell-based, LOPAC library, screen 4, primary screen (AID 1347384; call rule not given here). Particulars: animal cells, phospholipid biosynthesis inhibition screen; at 10 µM.
Experiment [6] in a line: galactose survival enhancers in mitochondrial complex I cybrids – cell-based, galactose medium, ATP luminescence, primary screen (AID 1645843;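 active = z-score of at least 1.8 in each of two replicates, scored against plate mean and spread of sample wells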;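 note: positive z means more ATP and so rescue of galactose-driven cybrid death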). The settings on record: complex I mutant cybrid cells, 72 h, stronger effect = higher value.
[7] abbreviates: stronger effect = lower value, cell number ratio, induced over uninduced.
Setting [8] is: measured here: relative caspase fold change +Dox/-Dox.
Setting [9] is: measured here: total cells with miR-34 induction, stronger effect = lower value.
Where [10] appears, read: measured here: total cells without miR-34 induction.
[11] abbreviates: MELAS cybrid survival, CellTiter-Glo 48 h, stronger effect = higher value.
Setting [12] is: Rieske KO mouse fibroblast survival, CellTiter-Glo 72 h.

Calls of active or inactive are those of the source.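 Rule for the calls, unless noted: active = compounds whose cell count with miR-34 switched on is under 0.7 times the count with it off; inactive = the rest.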

On to `O=C1C=CC[C@@H]2[C@@H]3CCCN4CCC[C@@H](CN12)[C@@H]34`, for which the fold change was 0.92 (inactive) in experiment [1] (setting [7]) and 0.733 in experiment [1] (setting [8]). Besides, the cell count in experiment [1] (setting [9]) came to 9530; in experiment [1] (setting [10]) it was 10400. The z-score in experiment [2] (setting [11]) was -0.329 (inactive); in experiment [2] (setting [12]) it was 0.595.

Take `COc1cc(-n2c(=S)[nH]c3ccccc3c2=O)c(Cl)cc1Cl`: the fold change in experiment [1] (stronger effect = lower value) was 0.878 (inactive); in experiment [1] (setting [8]), 0.323. Also, the cell count came out at 6620 in experiment [1] (setting [9]) and 7540 in experiment [1] (setting [10]). The z-score is 0.632 (inactive) in experiment [2] (setting [11]) and 1.12 in experiment [2] (setting [12]).

With `C=C[C@H]1CN2CCC1C[C@H]2C(O)c1ccnc2ccccc12` (some centres undefined), the fold change in experiment [1] (setting [7]) is 0.935 (inactive); in experiment [1] (setting [8]), 0.691. The values for the cell count in experiment [1] (setting [9]) and in experiment [1] (setting [10]) were 8540 and 9140, respectively. The z-score in experiment [2] (setting [11]) was -0.21 (inactive); in experiment [2] (setting [12]), 0.792.

`COc1ccc(S(=O)(=O)N(CCO)c2ccccc2CN(C)CC=Cc2ccc(Cl)cc2)cc1`: the fold change in experiment [1] (setting [7]) is 0.937 (inactive); in experiment [1] (setting [8]), 0.634. Further, the cell count was found to be 5210 in experiment [1] (setting [9]) and 5560 in experiment [1] (setting [10]). For the same molecule, the figures for the z-score in experiment [2] (setting [11]) and in experiment [2] (setting [12]) were -0.474 (inactive) and -0.774, respectively.

For `C=CCN1CC[C@]23c4c5ccc(O)c4O[C@H]2C(=O)CC[C@@]3(O)C1C5`, the fold change was 0.942 (inactive) in experiment [1] (stronger effect = lower value) and 1.73 in experiment [1] (setting [8]). Moreover, the cell count in experiment [1] (setting [9]) was 7860; in experiment [1] (setting [10]), 8350. Besides, the z-score in experiment [2] (setting [11]) was 0.0762 (inactive); in experiment [2] (setting [12]), -0.34.

For the molecule `CCc1cc2c(s1)-n1c(C)nnc1CN=C2c1ccccc1Cl`, the fold change was 0.948 (inactive) in experiment [1] (stronger effect = lower value) and 0.493 in experiment [1] (setting [8]). Besides, the cell count in experiment [1] (setting [9]) came out at 8260; in experiment [1] (setting [10]), 8710. The results for the z-score in experiment [2] (setting [11]) and in experiment [2] (setting [12]) were -0.248 (inactive) and -0.187, respectively.

On to `Cc1c(N)nc(C(CC(N)=O)NCC(N)C(N)=O)nc1C(=O)NC(C(=O)NC(C)C(O)C(C)C(=O)NC(C(=O)NCCc1nc(-c2nc(C(=O)NCCC[S+](C)C)cs2)cs1)C(C)O)C(OC1OC(CO)C(O)C(O)[C@H]1OC1OC(CO)C(O)C(OC(N)=O)C1O)c1cnc[nH]1` (some centres undefined), for which the values for the fold change in experiment [1] (setting [7]) and in experiment [1] (setting [8]) were 1.05 (inactive) and 0.471, respectively. For the same molecule, the cell count in experiment [1] (setting [9]) is 3100; in experiment [1] (setting [10]) it was 2960. In addition, the z-score was -0.352 (inactive) in experiment [2] (setting [11]) and -0.104 in experiment [2] (setting [12]).

For `CN(C)C1C(=O)C(C(N)=O)=C(O)[C@@]2(O)C(=O)C3=C(O)c4c(O)cccc4[C@@](C)(O)[C@H]3C(O)[C@@H]12` (some centres undefined), the fold change was 0.897 (inactive) in experiment [1] (setting [7]) and 0.837 in experiment [1] (setting [8]). Further, the cell count worked out at 7930 in experiment [1] (setting [9]) and 8840 in experiment [1] (setting [10]). The z-score in experiment [2] (setting [11]) was -0.21 (inactive); in experiment [2] (setting [12]), 0.479.

Take `CC(=Cc1csc(C)n1)C1CC2O[C@]2(C)CCCC(C)C(O)C(C)C(=O)C(C)(C)C(O)CC(=O)O1` (some centres undefined): the fold change was 1.08 (inactive) in experiment [1] (setting [7]) and 0.662 in experiment [1] (setting [8]). In addition, the results for the cell count in experiment [1] (setting [9]) and in experiment [1] (setting [10]) were 1610 and 1500, respectively. Further, the z-score in experiment [2] (setting [11]) was 1.69 (inactive); in experiment [2] (setting [12]), -0.237.

Turning to `C[C@H](N)Cc1cccc(C(F)(F)F)c1`, in experiment [3], the inhibition is -3% (inactive). For the same molecule, the fluorescence ratio (interference) in experiment [4] is 1 (inactive). Further, the fold change in experiment [1] (stronger effect = lower value) is 0.951 (inactive); in experiment [1] (setting [8]) it was 1.01. Further, the cell count in experiment [1] (setting [9]) came out at 10400; in experiment [1] (setting [10]) it was 11000. In addition, the call in experiment [5] was inactive. Besides, the z-score in experiment [6] was 0.04 (inactive).

Turning to `NC(N)=NOCCC(N)C(=O)O` (centres undefined), the inhibition in experiment [3] was 0% (inactive). The fluorescence ratio (interference) in experiment [4] is 1.1 (inactive). The fold change in experiment [1] (stronger effect = lower value) is 0.949 (inactive); in experiment [1] (setting [8]), 1.82. For the same molecule, the cell count in experiment [1] (setting [9]) came out at 9120; in experiment [1] (setting [10]), 9610. For the same molecule, the molecule was called inactive in experiment [5]. Also, in experiment [6], the z-score was 0.49 (inactive).

In the case of `O=[N+]([O-])C=Cc1ccc2c(c1)OCO2`, the figures for the fold change in experiment [1] (setting [7]) and in experiment [1] (setting [8]) were 0.859 (inactive) and 0.554, respectively. The cell count in experiment [1] (setting [9]) was found to be 5450; in experiment [1] (setting [10]), 6350. The z-score was 0.246 (inactive) in experiment [2] (setting [11]) and -0.259 in experiment [2] (setting [12]).

Take `CCC1C=CC=CCC(C)C(O)[C@@](C)(O)C(=O)C(C)[C@@H](O)C(C)C(=O)C(C)C(O)C(C)C=CC(=O)OC2C(C)[C@]3(CCC(C)C(CC(C)O)O3)OC(CC1)[C@H]2C` (some centres undefined): the values for the fold change in experiment [1] (setting [7]) and in experiment [1] (setting [8]) were 1.1 (inactive) and 0.572, respectively. For the same molecule, the cell count in experiment [1] (setting [9]) was 3070; in experiment [1] (setting [10]), 2800. Besides, the figures for the z-score in experiment [2] (setting [11]) and in experiment [2] (setting [12]) were -0.13 (inactive) and -0.402, respectively.

For `CC1CNCCc2ccc(Cl)cc21` (centres undefined), the fold change in experiment [1] (stronger effect = lower value) was 0.911 (inactive); in experiment [1] (setting [8]) it was 0.645. The cell count in experiment [1] (setting [9]) was 8250; in experiment [1] (setting [10]), 9060. Moreover, the z-score in experiment [2] (setting [11]) was -0.213 (inactive); in experiment [2] (setting [12]), -0.176.

In the case of `C=CC[C@@]1(O)CC[C@H]2[C@@H]3CCC4=CC(=O)CCC4=C3C=C[C@@]21C`, the fold change was 0.88 (inactive) in experiment [1] (setting [7]) and 0.451 in experiment [1] (setting [8]). Moreover, the cell count stood at 7350 in experiment [1] (setting [9]) and 8350 in experiment [1] (setting [10]). Besides, the z-score in experiment [2] (setting [11]) was -0.295 (inactive); in experiment [2] (setting [12]), -0.164.

In the case of `O=C1/C(=C/c2ccccc2)C[C@@]2(O)[C@H]3Cc4ccc(O)c5c4[C@@]2(CCN3CC2CC2)[C@H]1O5`, the inhibition in experiment [3] is -4% (inactive). In experiment [4], the fluorescence ratio (interference) is 1 (inactive). Moreover, the fold change in experiment [1] (stronger effect = lower value) is 1.23 (inactive); in experiment [1] (setting [8]), 1.39. Also, the cell count in experiment [1] (setting [9]) was determined as 588; in experiment [1] (setting [10]), 478. Also, the outcome in experiment [5] was inactive. Besides, the z-score in experiment [6] was -1 (inactive).

Take `CC1C=CC=CCCC=CC=CC=CC=CC(OC2OC(C)C(O)C(N)C2O)CC2O[C@@](O)(CC(O)C(O)CCC(O)CC(O)CC(O)CC(=O)OC(C)C(C)C1O)CC(O)C2C(=O)O` (some centres undefined): the figures for the fold change in experiment [1] (setting [7]) and in experiment [1] (setting [8]) were 0.946 (inactive) and 1.01, respectively. Besides, the cell count in experiment [1] (setting [9]) was 7910; in experiment [1] (setting [10]), 8370. In addition, the z-score in experiment [2] (setting [11]) is 0.0382 (inactive); in experiment [2] (setting [12]), 0.415.

Take `CC(=Cc1csc(C)n1)C1CC2OC2CCCC(C)C(O)C(C)C(=O)C(C)(C)C(O)CC(=O)O1` (centres undefined): the fold change in experiment [1] (setting [7]) is 1.08 (inactive); in experiment [1] (setting [8]), 1.17. Also, the cell count is 1520 in experiment [1] (setting [9]) and 1410 in experiment [1] (setting [10]). In addition, the z-score in experiment [2] (setting [11]) is 1.25 (inactive); in experiment [2] (setting [12]), 0.224.

As to `CN1CC[C@@]2(C)c3cc(OC(=O)Nc4ccccc4)ccc3N(C)[C@@H]12`, in experiment [3], the inhibition was -3% (inactive). Moreover, the fluorescence ratio (interference) in experiment [4] was 1 (inactive). The fold change was 0.963 (inactive) in experiment [1] (stronger effect = lower value) and 1.22 in experiment [1] (setting [8]). Moreover, the figures for the cell count in experiment [1] (setting [9]) and in experiment [1] (setting [10]) were 10200 and 10600, respectively. In experiment [5], the result was inactive. In experiment [6], the z-score was -0.985 (inactive).

For the molecule `C[C@]12CC[C@@H]3[C@@H](CC[C@@]45O[C@@H]4C(O)=C(C#N)C[C@]35C)[C@@H]1CCC2O` (some centres undefined), the fold change in experiment [1] (stronger effect = lower value) is 0.917 (inactive); in experiment [1] (setting [8]), 0.921. Further, the cell count came to 7740 in experiment [1] (setting [9]) and 8440 in experiment [1] (setting [10]). For the same molecule, the z-score in experiment [2] (setting [11]) was -0.378 (inactive); in experiment [2] (setting [12]), 0.316.

As for `Cc1ccc(-n2nccn2)c(C(=O)N2CCN(c3nc4cc(Cl)ccc4o3)CCC2C)c1` (centres undefined), the fold change in experiment [1] (stronger effect = lower value) was 0.837 (inactive); in experiment [1] (setting [8]), 0.399. In addition, the cell count in experiment [1] (setting [9]) worked out at 6970; in experiment [1] (setting [10]) it was 8330. Further, the z-score in experiment [2] (setting [11]) is -0.269 (inactive); in experiment [2] (setting [12]), -2.87.

In general, inhibition refers to the drop in the measured response relative to a control, in per cent.
